Measurements published in PubChem BioAssay (NCATS).
Unmarked numbers belong to inactive results. Inconclusive results are not listed. Active and inactive are the calls of the source. Unless noted, the call rests on the fitted dose curve; in most records, active means well fitted curve in either direction with a large enough effect (not every such curve was filed as active); inconclusive means small, poorly fitted or top-dose-only effect, or another doubt; inactive means flat fitted curve, though single readings scatter. Residues, ends and D or L forms follow the SMILES beside them.

Columns and labels:
[1] = target: Lysosomal acid glucosylceramidase (Homo sapiens) (UniProt P04062); experiment: Glucocerebrosidase-p2 (AID 348; in the data active means potency below about 10 µM; further: potency means the concentration at half of the fitted maximal effect); conditions: purified GBA, blue fluorogenic substrate, 40 min
Outline: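 Normal human glucocerebrosidase (0.2 nM) with blue fluorogenic substrate (80 uM final) in citrate/phosphate pH 5.9 with 10mM sodium taurocholate, 0.01% tween-20; 40 min RT, NaOH/glycine stop; fluorescence Ex 365/Em 440; AC50 from a titration from 0.6 nM upwards.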

[2] = AP1 Signaling Pathway (AID 357); conditions: ME-180 AP-1-bla reporter, EGF-induced, beta-lactamase ratio, 5 h; at 7.69 µM (top of the series) unless noted;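 further: ME-180 reporter cells stimulated with EGF at its EC50 level; on the % scale 0 is the no-effect control and ±100 the full control effect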
Outline: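 First, ME-180 AP-1-bla cells were cultured overnight at 37 °C in low-serum Opti-MEM. Next, titrated compounds with EC50 EGF were incubated 5 hours. Finally, CCF4 was added for 2.5 hours and the 460/530 nm ratio recorded.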

[3] = target: Cytochrome P450 1A2 (Homo sapiens) (UniProt P05177); experiment: p450-cyp1a2 (AID 410; calls by dose curve; further: potency means the concentration at half of the fitted maximal effect;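 on activity change, negative = inhibition: -100% = full effect of reference inhibitor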); conditions: recombinant CYP1A2, luciferin-ME demethylation, luminescence; series mostly up to 11.4 µM
Outline: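 20nM CYP1A2, 100uM Luciferin-ME (=Km), 100mM KPO4; cpd 10 min RT; +NADPH regen, 60 min RT; stop/detect 20 min; luminescence. Normalized to furafylline 57 uM = full inhibition.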

[4] = NFAT Signaling Pathway (AID 444); conditions: Jurkat NFAT-bla M1, carbachol, beta-lactamase ratio, 5 h; at 7.69 µM (top of the series) unless noted;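 further: carbachol stimulus at about its EC50 of 1 µM final; on the % scale 0 is the no-effect control and ±100 the full control effect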
Outline: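 Read-out: CCF4 FRET ratio (460 nm/530 nm) after 1 h RT dye loading, used for %activity and AC50 from titration series. Cells: Jurkat NFAT-β-lactamase/M1 line, treated with compound plus 1 uM carbachol for 5 h, 37 °C.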

[5] = Stat Signaling Pathway (AID 446); conditions: ME-180 (cervical carcinoma) SIE beta-lactamase reporter, IL-6 stimulated, 5 h; at 7.69 µM (top of the series) unless noted;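 further: ME-180 cervical cancer cells given 40 pM IL-6 alongside compound; SIE-controlled beta-lactamase reporter measured as 460/530 nm FRET emission ratio; on the % scale 0 is the no-effect control and ±100 the full control effect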
Outline: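 FRET read-out (405 nm excitation, 460/530 nm emission) of a beta-lactamase reporter under a STAT-inducible element in ME-180 cervical carcinoma cells. Cells with compound receive 40 pM IL-6 for 5 h. Values are normalised to AC90 stimulation and AC90 JAK-inhibitor controls.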

[6] = target: Glucocorticoid receptor (Homo sapiens) (UniProt P04150); experiment: GR-GFP Redistribution (AID 450;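 active means compounds whose dose series gives a full or clear partial fitted curve of increased nuclear translocation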; further: potency means the concentration at half of the fitted maximal effect); conditions: U2OS GR-GFP nuclear translocation, laser cytometry, 2 h
[7] = target: Glucocorticoid receptor (Homo sapiens) (UniProt P04150); experiment: GR-EFC Redistribution (AID 451; calls by dose curve; further: potency means the concentration at half of the fitted maximal effect); conditions: CHO-K1 GR-EFC translocation, beta-gal luminescence, 2 h
Outline: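 Translocation of GR-ED fusion to nuclear EA restores b-gal, read by luminescence after 1 h room-temperature detection. Engineered CHO-K1 biosensor cells, 1,000/well, exposed 2 h at 37 C to titrations up to 46 uM final.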

[8] = target: Mitogen-activated protein kinase 10 (Mus musculus) (UniProt Q61831); experiment: JNK3 AlphaScreen Assay (AID 530); conditions: JNK3 lysate, c-Jun phosphorylation; series mostly up to 11.4 µM;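 further: kinase came from lysate of stimulated human HepG2 cells; signal reports phosphorylation of biotinylated GST-cJun 1-79 at Ser73 with 10 µM ATP; on the % scale 0 is the no-effect control and ±100 the full control effect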
Outline: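 Kinase buffer: 20 mM Tris-HCl pH 7.6, 10 mM MgCl2, 1 mM DTT, 0.1 mM Na3VO4, 0.01% Tween-20; ATP 10 uM. Substrate biotin-GST-cJun(1-79), enzyme from activated HepG2 lysates. Detection by Ser73 phospho-antibody AlphaScreen.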

[9] = target: 3',5'-cyclic-AMP phosphodiesterase 4B (Homo sapiens) (UniProt Q07343); experiment: qHTS Assay for Inhibitors of PDE-IV (AID 607; active means well fitted activation curve with a large enough effect in the main read-out, with a control signal flat, not every such curve was filed as active; further: % of control where 0% means no effect); conditions: HEK293 ACTOne CNG channel cells, membrane potential fluorescence; series mostly up to 22.9 µM
Outline: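 Cell-based read-out of cAMP via a modified cyclic nucleotide-gated channel and membrane potential dye (535/590 nm) in HEK293 cells expressing PDE4 endogenously. Compounds tested up to 22.9 uM final; 100 uM RO 20-1724 reference.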

3',5'-cyclic-AMP phosphodiesterase 4B (Homo sapiens), sequence (Q07343 whole entry, looked up): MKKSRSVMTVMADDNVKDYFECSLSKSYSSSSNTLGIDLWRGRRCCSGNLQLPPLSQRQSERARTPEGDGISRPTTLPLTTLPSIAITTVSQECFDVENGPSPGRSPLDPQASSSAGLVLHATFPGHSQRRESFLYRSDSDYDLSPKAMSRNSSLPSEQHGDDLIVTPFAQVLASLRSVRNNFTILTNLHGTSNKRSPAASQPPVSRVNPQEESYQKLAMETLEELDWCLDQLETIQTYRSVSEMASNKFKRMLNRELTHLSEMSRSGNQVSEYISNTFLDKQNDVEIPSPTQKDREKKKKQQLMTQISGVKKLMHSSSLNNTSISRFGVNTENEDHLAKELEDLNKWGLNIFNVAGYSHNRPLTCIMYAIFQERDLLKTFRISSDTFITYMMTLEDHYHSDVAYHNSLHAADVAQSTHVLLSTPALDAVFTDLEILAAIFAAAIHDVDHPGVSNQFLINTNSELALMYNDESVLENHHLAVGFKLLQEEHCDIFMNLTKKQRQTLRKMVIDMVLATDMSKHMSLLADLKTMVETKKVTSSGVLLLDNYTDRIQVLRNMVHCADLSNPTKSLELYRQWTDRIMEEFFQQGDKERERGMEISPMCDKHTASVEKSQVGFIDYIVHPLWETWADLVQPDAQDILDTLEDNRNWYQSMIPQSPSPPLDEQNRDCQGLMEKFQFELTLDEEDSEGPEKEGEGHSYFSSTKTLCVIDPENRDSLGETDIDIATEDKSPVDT
Lysosomal acid glucosylceramidase (Homo sapiens), sequence (P04062 whole entry, looked up): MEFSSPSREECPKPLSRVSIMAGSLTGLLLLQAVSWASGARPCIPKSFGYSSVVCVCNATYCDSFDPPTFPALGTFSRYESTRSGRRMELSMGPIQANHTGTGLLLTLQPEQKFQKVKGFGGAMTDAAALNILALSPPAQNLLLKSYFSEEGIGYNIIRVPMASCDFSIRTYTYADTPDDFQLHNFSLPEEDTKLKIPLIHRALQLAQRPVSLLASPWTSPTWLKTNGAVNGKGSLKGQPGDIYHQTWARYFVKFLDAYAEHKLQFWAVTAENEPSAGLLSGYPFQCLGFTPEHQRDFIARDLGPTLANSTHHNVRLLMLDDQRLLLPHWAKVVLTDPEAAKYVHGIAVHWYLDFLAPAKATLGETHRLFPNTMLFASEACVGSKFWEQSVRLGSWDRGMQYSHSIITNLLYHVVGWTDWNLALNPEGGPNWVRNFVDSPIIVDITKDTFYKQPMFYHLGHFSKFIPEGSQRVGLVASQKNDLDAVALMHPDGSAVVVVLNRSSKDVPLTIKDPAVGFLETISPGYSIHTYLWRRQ
Glucocorticoid receptor (Homo sapiens), sequence (P04150 whole entry, looked up, the tested form may be a part): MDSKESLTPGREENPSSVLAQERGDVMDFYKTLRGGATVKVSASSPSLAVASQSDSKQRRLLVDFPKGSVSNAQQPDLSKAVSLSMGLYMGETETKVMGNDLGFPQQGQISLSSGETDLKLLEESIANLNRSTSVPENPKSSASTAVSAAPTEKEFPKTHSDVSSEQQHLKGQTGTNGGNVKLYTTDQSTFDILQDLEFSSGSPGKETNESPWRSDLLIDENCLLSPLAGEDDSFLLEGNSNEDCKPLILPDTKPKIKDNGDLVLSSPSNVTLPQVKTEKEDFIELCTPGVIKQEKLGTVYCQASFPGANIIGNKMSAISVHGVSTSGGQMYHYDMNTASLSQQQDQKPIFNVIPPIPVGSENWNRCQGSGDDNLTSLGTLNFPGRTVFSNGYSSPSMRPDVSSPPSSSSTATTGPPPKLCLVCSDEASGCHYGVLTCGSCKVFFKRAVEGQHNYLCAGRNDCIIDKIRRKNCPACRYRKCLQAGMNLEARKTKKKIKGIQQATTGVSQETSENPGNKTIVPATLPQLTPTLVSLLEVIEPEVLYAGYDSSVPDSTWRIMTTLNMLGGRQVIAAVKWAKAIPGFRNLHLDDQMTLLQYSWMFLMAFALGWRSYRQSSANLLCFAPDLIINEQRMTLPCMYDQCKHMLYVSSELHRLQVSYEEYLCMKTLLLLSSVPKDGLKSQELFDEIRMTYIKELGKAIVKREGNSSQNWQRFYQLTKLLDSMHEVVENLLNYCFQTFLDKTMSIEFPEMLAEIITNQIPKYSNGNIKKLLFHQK
Cytochrome P450 1A2 (Homo sapiens), sequence (P05177 whole entry, looked up): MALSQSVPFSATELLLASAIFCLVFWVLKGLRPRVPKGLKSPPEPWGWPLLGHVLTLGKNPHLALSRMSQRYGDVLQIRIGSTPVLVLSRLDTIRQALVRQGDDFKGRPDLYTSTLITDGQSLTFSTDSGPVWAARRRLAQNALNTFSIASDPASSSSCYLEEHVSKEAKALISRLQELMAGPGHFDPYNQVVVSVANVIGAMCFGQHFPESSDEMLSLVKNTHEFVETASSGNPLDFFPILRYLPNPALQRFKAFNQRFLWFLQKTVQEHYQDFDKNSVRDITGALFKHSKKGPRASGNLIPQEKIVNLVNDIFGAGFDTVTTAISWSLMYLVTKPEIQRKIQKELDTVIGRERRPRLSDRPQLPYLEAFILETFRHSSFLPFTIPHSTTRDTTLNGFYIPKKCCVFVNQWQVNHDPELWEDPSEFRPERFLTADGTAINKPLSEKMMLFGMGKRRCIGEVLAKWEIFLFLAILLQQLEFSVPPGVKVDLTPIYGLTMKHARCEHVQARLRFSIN

For `CC1CCC(C(=O)O)([C@H](Br)C(=O)O)CC1` (stereo partly drawn), the Potency [1] was greater than 11.4 µM, the activity change, negative = inhibition [2] was -2.54% and the Potency [3] was “inactive”. For the same compound, the activity change, negative = inhibition [4] was 13.7%, the activity, negative = inhibition [5] was 8% and the Potency [6] was greater than 46 µM. For the same compound, the Potency [7] was greater than 9.22 µM, the Potency [8] was “inactive” and the Potency [9] was “inactive”.
With `O=C(O)C[C@H](Cc1ccccc1Cl)C(=O)O` the Potency [1] was greater than 11.4 µM, the activity change, negative = inhibition [2] was -0.0824% and the Potency [3] was “inactive”. The activity change, negative = inhibition [4] was -7.65%, the activity, negative = inhibition [5] was 13.9% and the Potency [6] was greater than 46 µM. For the same compound, the Potency [7] was greater than 9.22 µM, the Potency [8] was “inactive” and the Potency [9] was “inactive”.
With `NCC(=O)N[C@H](CO)C(=O)O` (HELM PEPTIDE1{G.[dS]}$$$$V2.0) the Potency [1] was greater than 11.4 µM, the activity change, negative = inhibition [2] was 12.3% and the Potency [3] was “inactive”. The activity change, negative = inhibition [4] was -7.28%, the activity, negative = inhibition [5] was 10.1% and the Potency [6] was greater than 46 µM. The Potency [7] was greater than 9.22 µM and the Potency [8] was “inactive”.
`CC1(C)O[C@@H]2O[C@H]([C@@H]3COC(C)(C)O3)[C@H](N)[C@H]2O1` gave a Potency [1] greater than 11.4 µM, an activity change, negative = inhibition [2] of 5.74% and an activity change, negative = inhibition [3] of 8.7% [at 2.29 µM]. The activity change, negative = inhibition [4] was 10.1%, the activity, negative = inhibition [5] was 5.21% and the Potency [6] was greater than 46 µM. For the same compound, the Potency [7] was greater than 9.22 µM, the Potency [8] was “inactive” and the Potency [9] was “inactive”.
In the case of `O=C(O)c1ccc([N+]2=Cn3c(nc4ccccc43)C2)cc1`, the Potency [1] is reported as greater than 11.4 µM, the activity change, negative = inhibition [2] is reported as -0.795% and the Potency [3] is reported as 5.01 µM (active). It also gave an activity change, negative = inhibition [4] of 9.31%, an activity, negative = inhibition [5] of 0.556% and a Potency [6] greater than 46 µM. For the same compound, the Potency [7] was greater than 9.22 µM, the Potency [8] was “inactive” and the Potency [9] was “inactive”.
With `c1ccc(CCc2cccnc2)nc1` the Potency [1] was greater than 11.4 µM, the activity change, negative = inhibition [2] was 12.9% and the Potency [3] was 0.398 µM (active). It also gave an activity change, negative = inhibition [4] of 14.1%, an activity, negative = inhibition [5] of 0.19% and a Potency [6] greater than 46 µM. For the same compound, the Potency [7] was greater than 9.22 µM, the Potency [8] was “inactive” and the Potency [9] was “inactive”.
In the case of `c1ccc2cc(-c3cc(-c4cc(-c5ccc6ccccc6c5)on4)no3)ccc2c1`, the Potency [1] is reported as greater than 11.4 µM, the activity change, negative = inhibition [2] is reported as 2.52% and the Potency [3] is reported as 1.58 µM (active). For the same compound, the activity change, negative = inhibition [4] was 1.2%, the activity, negative = inhibition [5] was 1.33% and the Potency [6] was greater than 46 µM. For the same compound, the Potency [7] was greater than 9.22 µM and the Potency [8] was “inactive”.
Compound `CN1CCN(c2nc3c(c(=O)n(C)c(=O)n3C)n2C)CC1` has a Potency [1] greater than 11.4 µM, an activity change, negative = inhibition [2] of -1.63% and an activity change, negative = inhibition [3] of -16.8% [at 2.29 µM]. The activity change, negative = inhibition [4] was 1.71%, the activity, negative = inhibition [5] was -1.51% and the Potency [6] was greater than 46 µM. The Potency [7] was greater than 9.22 µM and the Potency [8] was “inactive”.
With `Cc1cc([N+](=O)[O-])c(C)c(Br)c1C` the Potency [1] was greater than 11.4 µM, the activity change, negative = inhibition [2] was 3.15% and the Potency [3] was 1 µM (active). The activity change, negative = inhibition [4] was -7.3%, the activity, negative = inhibition [5] was 6.97% and the Potency [6] was greater than 46 µM. For the same compound, the Potency [7] was greater than 9.22 µM, the Potency [8] was “inactive” and the Potency [9] was “inactive”.
In the case of `N#C/C(=C\Nc1ccccn1)C(=O)C1CC1`, the Potency [1] is reported as greater than 11.4 µM, the activity change, negative = inhibition [2] is reported as 7.75% and the Potency [3] is reported as 1.26 µM (active). It also gave an activity change, negative = inhibition [4] of 5.1%, an activity, negative = inhibition [5] of 1.86% and a Potency [6] greater than 46 µM. For the same compound, the Potency [7] was greater than 9.22 µM, the Potency [8] was “inactive” and the Potency [9] was “inactive”.
With `Cn1c(=O)c2c(nc(N/N=C\c3ccccc3C(=O)O)n2C)n(C)c1=O` the Potency [1] was greater than 11.4 µM, the activity change, negative = inhibition [2] was -10.8% and the Potency [3] was “inactive”. For the same compound, the activity change, negative = inhibition [4] was 5.57%, the activity, negative = inhibition [5] was 3.2% and the Potency [6] was greater than 46 µM. The Potency [7] was greater than 9.22 µM, the Potency [8] was “inactive” and the Potency [9] was “inactive”.
In the case of `Oc1c(Cl)cc(CN(Cc2cc(Cl)c(O)c(Cl)c2)C2CCCCC2)cc1Cl`, the Potency [1] is reported as greater than 11.4 µM, the activity change, negative = inhibition [2] is reported as 4.05% and the activity change, negative = inhibition [3] is reported as 11.3% [at 2.29 µM]. It also gave an activity change, negative = inhibition [4] of 1.82%, an activity, negative = inhibition [5] of -25.8% and a Potency [6] greater than 46 µM. For the same compound, the Potency [7] was greater than 9.22 µM, the Potency [8] was “inactive” and the Potency [9] was “inactive”.
For `CC(=O)C=NCC(=O)O`, the Potency [1] was greater than 11.4 µM, the activity change, negative = inhibition [2] was -0.671% and the Potency [3] was “inactive”. For the same compound, the activity change, negative = inhibition [4] was 3.49%, the activity, negative = inhibition [5] was -0.18% and the Potency [6] was greater than 46 µM. For the same compound, the Potency [7] was greater than 9.22 µM, the Potency [8] was “inactive” and the Potency [9] was “inactive”.
With `CS[C@@H](CC(=O)O)C(=O)O` the Potency [1] was greater than 11.4 µM, the activity change, negative = inhibition [2] was 2.29% and the Potency [3] was “inactive”. For the same compound, the activity change, negative = inhibition [4] was 3.57%, the activity, negative = inhibition [5] was 2.44% and the Potency [6] was greater than 46 µM. For the same compound, the Potency [7] was greater than 9.22 µM, the Potency [8] was “inactive” and the Potency [9] was “inactive”.
